# Measurements published in the supplement of paper PMC3334620.
# In all, about 33,000 sequences were measured (“E-score (-0.5 to 0.5)”: median about -0.016, highest 2% from about 0.3 on). This excerpt belongs to a sample that is enriched for the highest values.
# Biological target: T1, Yer184c (UniProt P39961)
# T1 sequence: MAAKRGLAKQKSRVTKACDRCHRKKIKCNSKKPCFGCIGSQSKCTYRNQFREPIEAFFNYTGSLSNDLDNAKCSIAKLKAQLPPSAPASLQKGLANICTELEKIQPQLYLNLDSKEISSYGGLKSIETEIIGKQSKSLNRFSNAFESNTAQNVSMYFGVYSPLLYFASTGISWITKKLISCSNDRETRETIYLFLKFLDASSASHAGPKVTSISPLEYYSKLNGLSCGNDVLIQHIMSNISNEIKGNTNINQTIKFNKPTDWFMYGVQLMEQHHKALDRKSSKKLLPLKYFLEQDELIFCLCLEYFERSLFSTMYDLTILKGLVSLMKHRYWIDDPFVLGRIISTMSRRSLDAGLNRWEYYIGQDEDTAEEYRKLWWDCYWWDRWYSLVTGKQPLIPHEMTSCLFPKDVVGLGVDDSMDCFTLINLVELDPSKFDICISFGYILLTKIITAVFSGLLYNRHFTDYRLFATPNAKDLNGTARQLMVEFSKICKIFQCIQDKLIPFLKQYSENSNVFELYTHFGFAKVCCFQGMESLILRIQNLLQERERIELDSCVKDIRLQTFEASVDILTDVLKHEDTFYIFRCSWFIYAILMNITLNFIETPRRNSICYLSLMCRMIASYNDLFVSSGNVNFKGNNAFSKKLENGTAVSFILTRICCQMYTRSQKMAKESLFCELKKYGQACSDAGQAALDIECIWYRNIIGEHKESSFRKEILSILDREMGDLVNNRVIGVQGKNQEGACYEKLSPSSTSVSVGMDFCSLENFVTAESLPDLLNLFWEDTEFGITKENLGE
# Experiment: PBM E-score (8-mer binding enrichment) (E-score (-0.5 to 0.5)); higher = stronger / more preferred TF binding
# Settings: protein concentration: 100 nM; construct: GST-full length
# Method in brief: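 Full-length yeast transcription factors or their DNA-binding domains, GST-tagged and expressed with PURExpress, were applied at about 100-200 nM to universal all-10-mer Agilent arrays. These arrays had been made double-stranded by primer extension on fresh or once-stripped slides. Detection used fluorescent anti-GST, normalisation used masliner, and E-scores for ungapped eight-base words pooled with reverse complements came from the Universal PBM Analysis Suite.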
row,Sequence,PBM E-score
1,CGTAAGTC,-0.00193
2,ACTCGGAA,0.341
3,CCGAACTA,0.323
4,ATTTATTA,0.216
5,GAGCCGGC,0.406
6,ACGAAAGC,0.0461
7,AAGCCCAA,-0.106
8,GAGTCGTA,-0.0554
9,ACTTTTTG,0.154
10,AGGTAAAG,0.106
11,AGAGTTTC,-0.0656
12,ATTGAGCG,-0.0456
13,ACGGCGCG,0.232
14,TAAGCCGA,0.369
15,GATTTCGA,0.042
16,TCCCGAAA,0.196
17,CAGTGTGA,0.0148
18,TAGCCGAA,0.276
19,CGGAATCA,0.306
20,CTCTCATA,-0.0704
21,ATGGCCGG,0.215
22,AATCCGAT,0.275
23,ATCATTCA,0.195
24,AAGCCACC,-0.342
25,AATTATCC,0.116
26,AAGCTCCT,-0.237

row,Sequence,PBM E-score
1,GGGAATAC,0.0278
2,AAGGTGAA,-0.0939
3,TGCGGCAA,0.0333
4,ACGGAAAA,0.309
5,CGGGCTTA,0.157
6,AAGGGCCC,-0.28
7,GCGGCGTA,-0.0609
8,GCAGGAAA,-0.0351
9,ATCCGAAG,0.302
10,TAGTATGA,0.129
11,GAGTATGC,-0.00892
12,CGAGAGAG,0.166
13,AGACTCTA,-0.124
14,AAAGCCGA,0.174
15,ACCCTCGT,-0.116
16,GCCCGAAA,0.171
17,AAATGATA,0.162
18,CAGCGTTA,-0.141
19,GAGCATCC,-0.111
20,GTATCCTA,-0.0431
21,TCGGCTCA,0.2
22,AAAATCGG,0.15
23,CGAACTTC,0.13
24,ATCGGCCG,0.388
25,AGTAACGG,0.101
26,CCGCGGGC,0.25

row,Sequence,PBM E-score
1,CCGGAATA,0.339
2,ACTCTGGC,-0.105
3,CAGCCGGG,0.127
4,CAGCCGGC,0.391
5,GATCTTTA,0.106
6,CTGCATAA,0.11
7,GGTCCGGA,0.376
8,AACGTAAT,-0.0198
9,GGCCGAAC,0.305
10,AGTTCCAC,-0.00257
11,GTTAGAAA,0.184
12,GAGCCCGC,-0.212
13,CCGGACGA,0.323
14,AATACCGA,0.165
15,GATAACAC,0.0102
16,GCTCGGCA,0.288
17,GATATATA,0.349
18,ACGGCCAA,0.192
19,GGACCACC,-0.116
20,CTAATAAA,0.0623
21,TAAATTCA,-0.0563
22,ATAGAATC,0.128
23,ATTCCGTA,0.322
24,GGCCGGTA,0.248
25,CCTCGGCA,0.367
26,ATATAAAA,0.278

row,Sequence,PBM E-score
1,ACCGGAGC,0.247
2,ACCGAAAG,0.181
3,ATTTAGTC,0.133
4,AAGGTGTA,-0.105
5,CCGGACTC,0.341
6,TGCCGCAA,0.135
7,CGCATGAA,0.0183
8,ATATTCCG,0.38
9,CCGGTCTC,0.0994
10,CAACGGAA,0.36
11,AATGCCTG,-0.123
12,ACATCCGC,0.252
13,ATTTCCGC,0.307
14,ACCGGCGA,0.284
15,GCCGGGAC,0.263
16,CAGGATGC,-0.0823
17,ACGGACCA,0.327
18,AATATTAT,0.293
19,GATCAATA,0.164
20,CACCGAAG,0.192
21,CGGTACCG,0.32
22,GTCGGATA,0.122
23,TGCCGGAA,0.421
24,TACCTCAA,-0.122
25,GCCGTTAA,0.169
26,CACTAGTC,-0.184

row,Sequence,PBM E-score
1,GTAAAGAC,0.0705
2,GAGCCCCA,-0.266
3,ACCCCGGG,0.263
4,AGTCCGAG,0.268
5,CGGCTAGC,0.24
6,ATTTTCCG,0.4
7,GAACTTGC,0.0842
8,CCGGCAAG,0.331
9,TCCCGGCA,0.256
10,ATTTTCGG,0.377
11,TAATCGGA,0.248
12,ATTTATAC,0.28
13,CCAGCTAA,-0.204
14,AAAGATAT,0.0801
15,GAGCCTAA,-0.0836
16,GTATGCTA,-0.0379
17,CTCTCGTA,-0.204
18,CAGTTAGA,-0.0352
19,AGAATTGC,-0.134
20,CAATAGAG,-0.242
21,TCTCCGAA,0.325
22,CGAACACC,0.0223
23,CCGGAACG,0.329
24,AGCCGAAG,0.14
25,CAAAATGA,0.0065
26,GCGGCGAA,0.27

row,Sequence,PBM E-score
1,ACGGACTC,0.0365
2,CCCGAGAC,0.0787
3,CTGCGCAA,-0.0246
4,ACCGCATG,0.0226
5,TGACTACA,-0.022
6,GATCCGCA,0.0531
7,GTTTAATA,0.155
8,GCGGGAAA,0.223
9,AGGAAACA,0.165
10,CCGGCCTA,0.28
11,CCACAGAG,-0.188
12,CCGGATCA,0.328
13,CCGCGGCC,0.374
14,ACAGCGGA,0.0362
15,CGAAATAA,0.255
16,AGGCTGAT,-0.161
17,CGTCCCGA,0.0521
18,GCTTCGGA,0.304
19,CCCCGAGA,-0.123
20,CACGGAAG,0.149
21,GATTCGAC,-0.112
22,CACGGAGC,0.14
23,CCCGCTCA,-0.141
24,CCGCCGCG,0.172
25,AGGTAGGA,-0.06
26,AAACCTGG,-0.147

row,Sequence,PBM E-score
1,AATCCGGA,0.401
2,ACATCTCG,0.00537
3,ATGGTACG,0.0122
4,CATCCGAG,0.212
5,ATTAAAAA,0.323
6,CGGCAAGA,0.317
7,ATCGGAAA,0.344
8,ATCCGAGG,0.182
9,ACCCTAAC,-0.0425
10,CCATCCGG,0.143
11,CGCCCCTC,-0.199
12,GCCAGATA,-0.0238
13,ACCTTGCA,-0.197
14,AGTGCCGG,0.337
15,CCCGCGGA,0.257
16,AAATTTAT,0.286
17,AGCCGGCA,0.404
18,AATGCCGT,0.304
19,TCCGAAGA,0.376
20,ATTGCAAC,0.0297
21,AAAAATGC,0.143
22,CACTCCGA,0.0993
23,ATACGCTA,0.0126
24,CCTGAAAC,0.15
25,ACGGCCGT,0.176
26,CAACCGGG,0.14

row,Sequence,PBM E-score
1,AATGGCCG,0.0612
2,CCGGCGAA,0.35
3,ACCCGCGG,0.351
4,TATAAAAA,0.373
5,GTCGGACA,0.193
6,ATTAAAAG,0.172
7,AACCAAAA,0.0925
8,CCGGAAGG,0.28
9,ACTTGCCA,-0.078
10,CGGAACCC,0.279
11,ACTTCCAG,-0.112
12,CAAGAATG,0.103
13,TCATAGGA,-0.0683
14,ACGAATAG,-0.0621
15,ACGGCCGG,0.372
16,CAGCCGAG,0.275
17,ACCCGAGC,0.229
18,CGGGAAGC,0.138
19,ATAGAAAG,-0.0692
20,CCAAAGCC,-0.0564
21,CACCTTGA,-0.151
22,AAACCGGG,0.0839
23,GTATACAA,0.125
24,ACTGCCTC,-0.229
25,ATAAGGTC,-0.0447
26,TGGAACAA,0.195

row,Sequence,PBM E-score
1,GATGAGCC,-0.0364
2,CGGATATA,0.389
3,CCTAATGC,-0.233
4,AATCGGAA,0.374
5,CGCCGGGA,0.312
6,ACGCCGGA,0.227
7,CTTTGCCA,0.034
8,CACCCCGC,0.0453
9,TTCGGCAA,0.336
10,ACTAGCAC,-0.174
11,TCCGAAAA,0.264
12,CCCGTTAA,-0.0453
13,CGGGGATC,0.0365
14,CGGAGTGA,0.153
15,GAGATTCC,0.0978
16,CAGCCTTA,-0.0157
17,AAATCCGT,0.181
18,GACAAGAA,0.151
19,AGGAACAC,0.161
